rCAG RNA binder = binders of r(CAG) RNA repeats, primary screen, biochemical, fluorescence; AID 651821, 2012; inhibition, % at 3 µM; 370,000 tested, 1.3% active; r(CAG) RNA repeat, TO-PRO-1 dye displacement fluorescence;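 active = inhibition above the plate cutoff, the mean of all test compounds on that plate plus 3 SD, cut at about 35% in these data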;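 also: 0% = DMSO alone and 100% = 100 µM mitoxantrone as full dye displacement; higher means more dye released from RNA so lower well fluorescence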
MPTP block = mitochondrial permeability transition pore inhibitors, primary screen, biochemical, isolated mouse mitochondria, absorbance; AID 602449, 2012; Ca2+ swelling absorbance, 30 min; 360,000 tested, 1.4% active; inhibition, % at 10 µM;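 active = inhibition of 50% or more, scaled per plate between neutral and stimulator controls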;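 also: 0% = DMSO wells given calcium and 100% = 1 mM EGTA wells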
FAS TE block = FAS thioesterase domain inhibitors, primary screen, biochemical, fluorescence intensity, uHTS | recombinant FAS-TE, OMFH fluorogenic substrate, fluorescence endpoint | AID 602261, 2012 | 360,000 tested, 0.67% active | inhibition, % at 15 µM;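 active = compounds whose normalised, plate-corrected inhibition of enzyme fluorescence in the single-dose primary screen is 50% or more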;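 also: 0% = DMSO with enzyme and 100% = substrate without enzyme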
Target sequence (P49327 whole entry, looked up, the tested form may be a part): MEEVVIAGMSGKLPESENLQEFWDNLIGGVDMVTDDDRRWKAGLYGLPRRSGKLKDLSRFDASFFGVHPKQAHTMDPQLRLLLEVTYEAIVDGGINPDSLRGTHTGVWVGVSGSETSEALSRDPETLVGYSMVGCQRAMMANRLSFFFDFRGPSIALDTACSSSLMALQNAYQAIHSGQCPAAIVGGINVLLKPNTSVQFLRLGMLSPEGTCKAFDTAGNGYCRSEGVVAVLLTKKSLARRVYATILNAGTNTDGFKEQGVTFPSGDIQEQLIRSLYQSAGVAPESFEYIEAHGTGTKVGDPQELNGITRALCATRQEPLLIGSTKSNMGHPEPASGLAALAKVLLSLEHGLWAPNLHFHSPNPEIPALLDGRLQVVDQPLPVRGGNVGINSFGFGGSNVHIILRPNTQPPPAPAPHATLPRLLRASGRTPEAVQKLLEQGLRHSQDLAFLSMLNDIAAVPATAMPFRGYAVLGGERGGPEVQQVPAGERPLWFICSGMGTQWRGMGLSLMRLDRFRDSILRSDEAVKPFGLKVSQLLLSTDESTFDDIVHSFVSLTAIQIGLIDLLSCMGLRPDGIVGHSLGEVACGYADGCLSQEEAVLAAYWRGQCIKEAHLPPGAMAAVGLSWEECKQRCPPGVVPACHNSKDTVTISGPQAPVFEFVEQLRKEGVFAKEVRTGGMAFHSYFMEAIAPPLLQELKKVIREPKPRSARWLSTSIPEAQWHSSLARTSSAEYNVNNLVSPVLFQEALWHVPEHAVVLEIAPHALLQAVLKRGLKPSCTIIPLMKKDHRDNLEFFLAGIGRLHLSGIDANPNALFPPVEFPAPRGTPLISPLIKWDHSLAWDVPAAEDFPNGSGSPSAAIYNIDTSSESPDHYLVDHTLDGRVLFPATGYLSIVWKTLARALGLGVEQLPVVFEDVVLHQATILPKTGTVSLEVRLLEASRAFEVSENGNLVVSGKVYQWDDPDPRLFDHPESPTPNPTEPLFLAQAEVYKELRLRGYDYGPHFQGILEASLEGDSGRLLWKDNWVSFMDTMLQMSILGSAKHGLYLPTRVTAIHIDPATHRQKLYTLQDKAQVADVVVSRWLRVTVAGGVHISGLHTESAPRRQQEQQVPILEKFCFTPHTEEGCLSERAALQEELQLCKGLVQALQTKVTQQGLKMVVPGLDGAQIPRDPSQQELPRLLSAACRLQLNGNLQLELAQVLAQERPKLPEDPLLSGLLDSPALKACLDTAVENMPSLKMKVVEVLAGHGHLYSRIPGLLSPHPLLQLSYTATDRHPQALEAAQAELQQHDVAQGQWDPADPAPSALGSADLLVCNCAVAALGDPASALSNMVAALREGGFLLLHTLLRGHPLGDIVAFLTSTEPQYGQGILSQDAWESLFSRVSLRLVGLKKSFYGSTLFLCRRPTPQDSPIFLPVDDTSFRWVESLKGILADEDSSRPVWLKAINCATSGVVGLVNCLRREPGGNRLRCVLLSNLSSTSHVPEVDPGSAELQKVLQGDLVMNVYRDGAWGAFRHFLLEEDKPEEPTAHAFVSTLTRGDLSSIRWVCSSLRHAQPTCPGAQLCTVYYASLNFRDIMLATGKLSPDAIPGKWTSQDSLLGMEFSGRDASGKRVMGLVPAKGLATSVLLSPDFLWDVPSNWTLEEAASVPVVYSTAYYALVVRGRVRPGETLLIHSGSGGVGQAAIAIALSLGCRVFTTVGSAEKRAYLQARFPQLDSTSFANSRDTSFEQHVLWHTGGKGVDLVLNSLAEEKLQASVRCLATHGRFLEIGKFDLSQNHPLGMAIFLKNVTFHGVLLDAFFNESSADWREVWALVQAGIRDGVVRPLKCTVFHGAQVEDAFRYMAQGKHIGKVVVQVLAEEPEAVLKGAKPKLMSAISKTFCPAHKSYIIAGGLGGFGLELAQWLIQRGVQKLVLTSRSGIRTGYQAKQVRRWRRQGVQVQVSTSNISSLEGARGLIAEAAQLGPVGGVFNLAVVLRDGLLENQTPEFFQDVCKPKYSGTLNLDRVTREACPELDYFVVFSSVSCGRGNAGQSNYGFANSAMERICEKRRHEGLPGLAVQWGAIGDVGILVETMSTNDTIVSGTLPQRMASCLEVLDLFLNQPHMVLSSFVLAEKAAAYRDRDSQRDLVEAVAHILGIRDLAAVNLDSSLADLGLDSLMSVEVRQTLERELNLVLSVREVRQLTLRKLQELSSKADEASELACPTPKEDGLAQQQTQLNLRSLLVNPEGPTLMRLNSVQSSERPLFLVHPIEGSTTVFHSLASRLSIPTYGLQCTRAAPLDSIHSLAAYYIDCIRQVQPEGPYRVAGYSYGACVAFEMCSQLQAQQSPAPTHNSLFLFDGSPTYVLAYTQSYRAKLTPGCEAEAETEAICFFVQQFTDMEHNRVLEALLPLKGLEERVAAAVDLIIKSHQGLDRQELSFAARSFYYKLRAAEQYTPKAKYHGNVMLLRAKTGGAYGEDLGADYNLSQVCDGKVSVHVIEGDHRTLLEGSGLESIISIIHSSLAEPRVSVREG
GRIN3A LBD mod = binders of NR3A ligand-binding domain, primary screen, biophysical, differential scanning fluorimetry, uHTS; Glutamate receptor ionotropic, NMDA 3A (GRIN3A) ligand-binding domain; NR3A LBD differential scanning fluorimetry, Tm shift; 0% = protein alone, 100% = glycine-bound protein; Tm shift relative to glycine control, % at 25 µM; 340,000 tested, 2.5% active; AID 1259313, 2017;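 active = melting temperature shift of at least 10% of the positive control shift, at one fixed dose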
Myeloid diff 2 = induction of myeloid progenitor differentiation, primary screen, cell-based, flow cytometry, MLPCN library; ER-HoxA9 myeloid progenitors, lysozyme-GFP differentiation; 360,000 tested, 1% active; calls only at 10 µM;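 active = normalized GFP-positive differentiation at or above the plate's own cutoff, the solvent-only control mean plus 3 SD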;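 also: cells exposed to compound for four days before flow analysis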
rCAG binder conf = small molecules binding CAG repeat RNA – biochemical, fluorescence, confirmation; shares compounds with rCAG RNA binder; r(CAG) RNA repeat, TO-PRO-1 dye displacement fluorescence; inhibition, % at 3 µM; 4,300 tested, 70% active;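 active = inhibition above a per-plate cutoff, the mean inhibition of sample wells plus 3 SD, cut at about 35% in these data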;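 also: loss of TO-PRO-1 fluorescence as compound displaces dye from 1x1 AA loop RNA; 0% = DMSO only wells and 100% = 100 µM mitoxantrone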
DNA CAG counter = displacement of TO-PRO-1 from CAG DNA duplex, counter-screen for rCAG RNA repeat binder project, biochemical, fluorescence, TO-PRO-1 dye, d(CAG) DNA oligo; shares compounds with rCAG RNA binder; d(CAG) DNA oligo TO-PRO-1 dye displacement; inhibition, % at 3 µM; 4,300 tested, 94% active; AID 652068, 2013;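 active = inhibition above its plate's cutoff, the mean test-well inhibition plus 3 SD, cut at about 4.8% in these data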;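 also: 0% = DNA dye mix with DMSO and 100% = 100 µM mitoxantrone; hits displace the dye from DNA and so lower well fluorescence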
* marks the source's active call; other numbers are inactive results; i = inactive; ? = inconclusive; / = no result given; + = active, no number. Most compounds without a hit are left out; they make up all but 5.7% or so of the library.

SMILES	rCAG RNA binder	MPTP block	FAS TE block	GRIN3A LBD mod	Myeloid diff 2	rCAG binder conf	DNA CAG counter
O=C(Nc1cccc(Oc2ccc(C(=O)O)c(C(=O)O)c2)c1)c1ccc(-c2ccccc2)cc1	58*	-1	-12	-3	i	53*	19*
O=C1CS/C(=N/N=C/c2ccc(OS(=O)(=O)c3ccccc3)cc2)N1	40*	-2	16	-8	i	38*	9.7*
O=C(O)c1ccc(NNC(=S)Nc2cc(C(F)(F)F)ccc2Cl)cc1	39*	1	-6	2	i	15	4.7*
CCOC(=O)CSc1nc(=O)n2cc(C)ccc2n1	0	2	-5	-1	i	/	/
Cc1cc(NS(=O)(=O)c2ccc(NC(=O)/C=C/c3ccc(Br)cc3)cc2)no1	68*	1	2	-2	i	62*	29*
CCOC(=O)C1=C(COC(=O)C2CC(=O)N(c3ccccc3CC)C2)NC(=O)NC1C (configuration not stated)	1	1	-6	/	i	/	/
O=C(O)c1ccc(Cl)c(S(=O)(=O)N(Cc2ccccc2)c2ccccc2Cl)c1	73*	3	-2	7	i	68*	22*
Cc1nc2ccc(NC(=O)c3ccc(Cl)c([N+](=O)[O-])c3)cc2s1	1	38	15	-6	i	/	/
COc1ccc(OC)c(C(=O)c2c(C)oc3cc([N+](=O)[O-])c(O)c([N+](=O)[O-])c23)c1	35*	2	1	0	i	21	4
CC1(C(=O)NCc2ccccc2)CCC(=O)N1CC(F)(F)F (configuration not stated)	-3	-2	-14	/	i	/	/
COC(=O)C1=C(O)/C(=C\c2ccc(CNC(=O)C(=O)Nc3ccc(C)c(C)c3)o2)N=C1C	56*	-1	-13	-26	i	24	12*
Clc1ccc(OCCOCCNCc2ccccc2)cc1Cl	-4	4	9	2	i	/	/
COc1ccc(-n2c(SCC(=O)Nc3ccc(Oc4ccccc4)cc3)nnc2-c2ccc(C)cc2)cc1	9	/	/	/	/	/	/
COc1ccc(/C=C/C(=O)Nc2c(C(=O)O)[nH]c3ccccc23)cc1OC	38*	1	-2	3	i	26	7.0*
COC(=O)[C@]12C[C@H](CC(=O)N3CCN(C(=O)c4ccco4)CC3)C(=O)N(CCC3=CCCCC3)C1=C[C@H](C(C)C)O[C@@H]2C1CC1	6	/	/	/	/	/	/
O=C(O)c1ccc(N/N=C/c2cc3ccccc3nc2Cl)cc1	12	2	5	3	i	/	/
Cc1ccc(S(=O)(=O)N(CC(=O)Nc2ccccc2C(=O)O)c2ccccc2)cc1	41*	-1	-5	2	i	34	8.4*
N#Cc1sc(NCc2cccc(Cl)c2)nc1Cl	0	10	-16	-14	i	/	/
CCOc1ccc(-c2cc(NC(=O)c3c(F)cccc3F)c(C(=O)O)s2)cc1	83*	3	-1	-7	i	85*	44*
O=C(O)c1cccc(-n2cccc2C=C2C(=O)c3ccccc3C2=O)c1	57*	-1	0	1	i	47*	14*
COc1ccccc1-c1nnc(Nc2nc3c(OC)cccc3s2)o1	53*	2	2	0	?	58*	20*
CC1(C(=O)NS(=O)(=O)c2ccc(F)cc2F)CCN1C(=O)c1ccccc1CCc1ccccc1 (configuration not stated)	51*	1	-5	/	i	43*	10*
CCc1ccccc1NC(=O)CN(C)C(=O)CSc1nn(-c2ccc(F)cc2)c(=S)s1	-1	-9	26	-1	i	/	/
CCOC(=O)c1c(NC(=O)CSc2nc3ccccc3[nH]2)sc2c1CC(C)(C)NC2(C)C	0	-2	-2	-1	i	/	/
COc1ccc(/C=C2\CC3(OC(=O)c4ccccc4)CCCN2C3)cc1 (configuration not stated)	-1	/	/	/	/	/	/
SMILES	rCAG RNA binder	MPTP block	FAS TE block	GRIN3A LBD mod	Myeloid diff 2	rCAG binder conf	DNA CAG counter
O=C(COc1ccccc1Cl)NCCCNC(=O)c1ccco1	-2	0	-1	-1	i	/	/
N#Cc1c(N2CCN(C(=O)c3ccccc3)CC2)nc(-c2ccccc2)c2c1CCCC2	1	3	19	-12	i	/	/
O=C(O)c1cccc(N/N=C/c2cn(-c3ccccc3)nc2-c2cccs2)c1	48*	-1	14	-4	i	76*	37*
CCOC(=O)[C@@]12CN(C(=O)OC(C)(C)C)CC=C1N(Cc1ccc(OC)cc1)C(=O)[C@H]2CC(=O)NCCCCc1ccccc1	1	/	/	/	/	/	/
O=C(CN1C(=O)S/C(=C\c2cccs2)C1=O)Nc1ccc(O)cc1C(=O)O	68*	-2	-4	0	?	49*	15*
COc1cc(/C=C2/C(=O)NN(c3ccc(C)c(Cl)c3)C2=O)cc([N+](=O)[O-])c1O	98*	3	0	4	+	52*	16*
CN(CCCOC(=O)c1cc2ccccc2o1)C1CN(Cc2cn(Cc3ccccc3Cl)nn2)S(=O)(=O)C1 (configuration not stated)	1	/	/	/	/	/	/
O=C(Nc1ccc(Cl)c(Cl)c1)C1CCCN(c2nnc(-n3cccc3)s2)C1 (configuration not stated)	7	/	/	/	/	/	/
NS(=O)(=O)c1ccc(Nc2nc3ccccc3nc2NS(=O)(=O)c2cccc([N+](=O)[O-])c2)cc1	94*	1	24	32*	i	88*	62*
Cc1noc(NS(=O)(=O)c2ccc(NC(=O)c3ccc(N(C)C)cc3)cc2)c1C	16	-1	-7	0	i	/	/
CC(=O)c1sc(N/N=C\c2c(O)ccc3ccccc23)nc1C	52*	23	12	-5	i	60*	29*
O=C(O)c1ccccc1-c1ccccc1C(=O)Nc1ccc(-c2nc3cc(Cl)ccc3o2)cc1	71*	8	7	-2	i	85*	54*
NC(=O)N/N=C/c1ccc(-c2ccc(S(=O)(=O)Nc3ncccn3)cc2)o1	-6	-2	-6	1	i	/	/
Cn1cnc(S(=O)(=O)N2CCN(c3cccc(Cl)c3)CC2)c1	1	16	-4	-3	?	/	/
O=C(CN1C(=O)N/C(=C\c2ccccc2OCc2ccc(C(=O)O)cc2)C1=O)Nc1ccc(F)cc1	59*	-2	2	-13	i	43*	13*
